# Experimental data as given in PubChem BioAssay AID686970 (National Center for Advancing Translational Sciences (NCATS), 2013).
# Among all 360,000 compounds or so, about 6,000 (1.7%) were called active. Not shown: some 8% with an inconclusive outcome. This excerpt belongs to a sample that is enriched for actives. Unmarked numbers belong to inactive results. Calls follow the shape of the dose curve; as a rule, active = well fitted cell-killing curve with a large enough effect; inconclusive = small, poorly fitted or top-dose-only effect, or effect the other way; inactive = flat fitted curve, though single readings scatter.
# Assay: qHTS for induction of synthetic lethality in tumor cells producing 2HG: qHTS for the HT-1080-NT fibrosarcoma cell line; also: nearly all actives have a fitted effect of over 55% in size
# Settings: HT-1080-NT fibrosarcoma viability, CellTiter-Glo ATP luminescence, 48 h; series mostly up to 46.1 µM; activity, negative = less viability: at the top concentration
# Description: Unbiased genomic sequencing for 22 glioma genomes found recurrent mutation of IDH1 on chromosome 2q33, a gene encoding the cytosolic isoform of IDH1 associated with the tricarboxylic acid cycle (TCA) that catalyzes the oxidative decarboxylation of isocitrate, yielding alpha-ketoglutarate and CO2 via NADP+ to NADPH conversion. Subsequent studies confirmed the recurrent IDH mutations in up to 70% of secondary gliomas and in 10% of AML cases. In addition, the somatic mutation of cancer-associated IDH1 is a point mutation resulting in various amino-acid substituents at Arginine132 (IDH1 R132), a key residue found in the enzyme's active site that when mutated, results in the loss-of-function in metabolizing isocitrate but confers a gain-of-function to produce the oncometabolite 2-hydroxyglutarate (2HG). This in effect defines IDH1 as an oncogene and provides an extraordinary opportunity to discover chemical probes against mutant IDH1 that may translate into much needed new therapies for glioma and AML patients.
# This assay aims to perform a synthetic lethal screen for chemical probes specific for 2HG-producing tumor cells using matched paired cell lines (1) HT-1080-NT fibrosarcoma cell line that overproduces 2HG and (2) HT-1080-IDH1KD cell line which has IDH1 expression knocked-down. Desirable compounds are toxic to the NT fibrosarcoma cells but not to the IDH1KD cell line. The data in this AID corresponds to the results of the qHTS against the HT-1080-NT fibrosarcoma cell line.
# [1] Dang L, Jin S, Su SM. IDH mutations in glioma and acute myeloid leukemia. Trends of Mol Med. 2010; 16(9): 387-97.
# [2] Dang L et al. Cancer-associated IDH1 mutations produce 2-hydroxyglutarate. Nature. 2010; 465(7300):966.
# NIH Molecular Libraries Probe Production Centers Network [MLPCN]
# NIH Chemical Genomics Center [NCGC]
# Assay Submitter (PI): Lenny Dang Ph.D., Agios Pharmaceuticals
# Suspensions of trypsinized HT-1080-NT cells were dispensed into white, tissue culture-treated, solid 1536-well plates at 5uL/well (750 cells/well final concentration) in RPMI medium supplemented with 5% FBS. Plates were incubated at 37 degrees C for 2 hours, after which 23 nL of compounds or DMSO were delivered to each well using a pin tool. Plates were then incubated at 37 degrees C for an additional 48 hours. CellTiter-Glo viability reagent (Promega) was dispensed into wells (2.5uL/well) and incubated at room temperature for 10 minutes. The plates were measured on a PerkinElmer ViewLux plate reader for luminescent signal (clear filter, 1 sec exp). DMSO-treated control wells and media-only (no cells) control wells were used to normalize %Activity of identified toxic compounds; DMSO-treated wells corresponded to 0%Activity (100% viability), while media-only controls were used to normalize 100%Activity (0% viability).
# Concentration-response curves were fitted to the signals arising from the resulting luminescence. The concentration-effect curves were then classified based on curve quality (r2), response magnitude and degree of measured activity, and compounds were subsequently categorized based on their curve class.
# Potency is read from the fitted curve at half-maximal effect.
SMILES,"activity, negative = less viability",Potency
O=C(c1ccccc1)N1CCN(c2cc(-c3ccccc3)nc3cc(-c4cccc(Cl)c4)nn23)CC1,3.77%,
CN(C)c1nc(=Nc2cccc(Cl)c2)ss1,0.234%,
Cc1cc(C)c(-c2c(O)c3ccccc3n(C)c2=O)c(C)c1,7.51%,
OC(CNCC1CCCO1)Cn1c2ccc(Br)cc2c2cc(Br)ccc21 (stereo unspecified),,20.6 µM (active)
COc1ccc(NC(=O)CCCOc2ccc(C(C)=O)cc2)cc1S(=O)(=O)N1CCCCC1,-10.6%,
COc1cccc(-n2c(SCC(=O)NC3CCS(=O)(=O)C3)nc3ccccc3c2=O)c1 (stereo unspecified),3.51%,
CC1CC(C)CN(CCCNC(=O)Cn2ncc3c([nH]c4ccccc43)c2=O)C1 (stereo unspecified),5.3%,
CCc1noc(C)c1C(=O)OCC(=O)c1ccc(NC(=O)CC(C)C)cc1,1.43%,
CCc1nc2ccc(C(=O)N(C)Cc3ccco3)cn2c1N(C)C(=O)Cc1ccccc1,12.2%,
CSc1nc(N(C)NC(=O)c2cccc(C)c2)c2ccccc2n1,,0.13 µM (active)
COc1ccc(NC(=O)C2Cc3c(-c4ccc5c(c4)OCO5)ccnc3O2)cn1 (stereo unspecified),,5.8 µM (active)
O=C1NC[C@@H](CCCCN2CCN(CCc3ccc(O)cc3)C(=O)C2=O)N(CC2CCCCC2)C1=O,2.04%,
COc1ccccc1-n1c(SCC(=O)Nc2cccc(C(=O)O)c2)nnc1-c1ccccc1O,12.6%,
COc1cccc(OCc2cc(C(=O)N3CCN(C(=O)c4ccco4)CC3)no2)c1,6.57%,
Cc1ccc(Cc2c(-c3ccc(C)cc3)nc3c4ccccc4ccn23)cc1,-2.86%,
Cc1ccc(-n2c(SCC(=O)NCCC3=CCCCC3)nc3n[nH]c(C)c3c2=N)cc1Cl,,23.1 µM (active)

SMILES,"activity, negative = less viability",Potency
Cc1ccccc1S(=O)(=O)NC(=O)C1(C)CCN1C(=O)C1(c2ccc(Cl)cc2)CC1 (stereo unspecified),0.791%,
Cc1cc2oc(=O)cc(CN(C)Cc3ccccc3)c2cc1Cl,2.42%,
Cc1nc(C(F)(F)F)ccc1C(=O)N1CCC1(C)C(=O)NS(=O)(=O)c1ccccc1 (stereo unspecified),0.451%,
Cc1ccc(Oc2cnn(-c3ccccc3)c(=O)c2Br)cc1,-17.5%,
COC(=O)c1ccc2nc(-c3ccc(C)cc3)c(Cc3ccc(OC)cc3C)n2c1,2.62%,
O=C(Cc1ccc([N+](=O)[O-])cc1)NCCS(=O)(=O)N1CCN(c2ccccc2)CC1,-2.58%,
CCc1ccc(OCC2c3cc(OC)c(OC)cc3CCN2C(C)=O)cc1 (stereo unspecified),,16.4 µM (active)
COc1ccc(CNc2nccs2)cc1,-2.05%,
CCCc1c(C)nc2scc(-c3ccc(Cl)cc3)n2c1=O,-1.68%,
COc1ccc(OC)c(NC(=O)N[C@H](Cc2ccccc2)C(=O)NN)c1,-17.7%,
CC(=O)Oc1ccc(Cn2c(C)c(C(=O)NCc3ccc(C#N)cc3)sc2=O)cc1,-29.4%,
C=C(C)COc1ccc(-c2ncncc2-c2ccc(OC)cc2)c(O)c1,-5.06%,
CC1(C)OC(=O)C2=C(C[C@@H](C3CC3)O[C@H]2c2ccc(Cl)cc2)O1,14.9%,
Cc1cc(C(=O)CCl)c(C)n1CC1COc2ccccc2O1 (stereo unspecified),,14.6 µM (active)
CSc1nnc(NC(=O)c2nc(S(=O)(=O)Cc3ccc(C)cc3)ncc2Cl)s1,,7.31 µM (active)
